Screening results (PubChem BioAssay)
Tgondii IFNg – blocks Toxoplasma gondii growth in the presence of IFN-gamma; AID 1259416; actives 3.8% (n = 69,000); activity change, negative = inhibition, % (concentration not given with the values); Toxoplasma gondii growth in IFN-gamma-treated host cells; stronger effect = lower value; in the data active = activity change below about -70%, passing the limit was not always enough;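 also: host cells are HeLa cells infected with Toxoplasma gondii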
Starred values were filed as active, the others as inactive; ! = repeats disagree. Shown is part of a subset that was picked to be rich in hits.

For CCn1c(-c2cc(NC(=O)c3ccncc3)n[nH]2)cc2c(OC)cccc21 the results were Tgondii IFNg -103*.
For O=C(NCCCN1CCOCC1)c1csc(-c2ccc(N3CCCC3)nc2)n1 the results were Tgondii IFNg -1.
CN(Cc1ccco1)C1CCCC2CN(S(=O)(=O)c3ccccc3)CC21 (stereo not given) was read as Tgondii IFNg -37.
Screening COc1ccc(OCCNC(=O)c2cccs2)cc1 returned Tgondii IFNg 2.
For CCn1c(CN2CCCC(n3c(=O)oc4ccc(Cl)cc43)C2)nc2ccccc21 (stereo not given) the results were Tgondii IFNg -87*.
For O=C(COC(=O)c1ccc2c3c1C1C=CCC1CN3CC1CC=CC21)c1ccc(Cl)cc1 (stereo not given) the results were Tgondii IFNg 5.
`CN1CC(=O)N(c2cccc(F)c2)CC12CCN(C(=O)c1cccs1)C2` (stereo not given) gave Tgondii IFNg 10.
Screening CC(=O)OC1C(=O)C2(C)C(O)CC3OCC3(OC(C)=O)C2C(OC(=O)c2ccccc2)C2(O)CC(OC(=O)C(O)C(NC(=O)c3ccccc3)c3ccccc3)C(C)=C1C2(C)C (stereo not given) returned Tgondii IFNg -88*.
`CCN1CC(Cn2cnc(-c3ccccc3)c2-c2ccc(C)c(OC)c2)CC1=O` (stereo not given) gave Tgondii IFNg -21.
For CC(C)CN(C[C@@H](O)[C@H](Cc1ccccc1)NC(=O)O[C@H]1CO[C@H]2OCC[C@H]21)S(=O)(=O)c1ccc(N)cc1 the results were Tgondii IFNg -72*.
`FC(F)(F)c1ccc(Sc2cccs2)nc1` gave Tgondii IFNg -41.
Screening NC(=S)c1cnc(-c2ccncc2)nc1N returned Tgondii IFNg 148.
CCOC(=O)c1cccc(NC(=O)c2ccncc2)c1 was read as Tgondii IFNg 26.
For CC(C)n1cnc2c(NCc3ccccc3)nc(NCCCO)nc21 the results were Tgondii IFNg -5.
For COc1ccc(C(=O)N2CCN(c3ncnc4cc(C(C)(C)C)sc34)CC2)cc1OC the results were Tgondii IFNg -85*.
`COc1ccc(CNc2nc(SCc3cc(=O)n4cc(Cl)ccc4n3)nc3ccccc23)cc1` gave Tgondii IFNg 9.
CCOC(=O)c1c(NC(=O)c2ccccc2)sc(C(=O)Nc2ccccc2)c1C was read as Tgondii IFNg 3.
`CS(=O)(=O)CC(=O)N1CCC2OCCCC2(COCC2CC2)C1` (stereo not given) gave Tgondii IFNg 34.
Cn1ncc2cc(NC(=O)c3cccc(CN4CC=CCC4)c3)ccc21 was read as Tgondii IFNg -2.
`CCOCC(=O)N1CCC2(CC1)COCCN2CCOC` gave Tgondii IFNg -5.
`Cc1cccc(Nc2nc(C(=O)Nc3c(C)cccc3C)nc3ccccc23)c1` gave Tgondii IFNg -70*.
`COc1cc([C@@H]2c3cc4c(cc3C(OC3O[C@@H]5COC(C)O[C@H]5[C@H](O)[C@H]3O)C3COC(=O)[C@@H]32)OCO4)cc(OC)c1O` (stereo not given in full) gave Tgondii IFNg -70.
Screening COc1cc([C@@H]2c3cc4c(cc3C(O[C@@H]3O[C@@H]5CO[C@@H](c6cccs6)OC5[C@H](O)[C@H]3O)C3COC(=O)[C@@H]32)OCO4)cc(OC)c1O (stereo not given in full) returned Tgondii IFNg -80*.
Cc1ccc(-c2cccc(C(=O)NCCSc3nnnn3C)c2)o1 was read as Tgondii IFNg -16.
`COc1cc2c(cc1OC)-c1cc3ccc(OC)c(OC)c3c[n+]1CC2` gave Tgondii IFNg 11.
`Cc1nc2c(c(=O)n1C)CCN(C(=O)c1cn3ccsc3n1)CC2` gave Tgondii IFNg 9.
`Clc1ccc2c(Nc3ccccc3)ccnc2c1` gave Tgondii IFNg -68.
CCOc1ccc(NC(=O)C(=O)NCCc2sc(-c3ccc(F)cc3)nc2C)cc1 was read as Tgondii IFNg -4.
Screening COC(=O)C[C@@H]1CC[C@@H]2[C@H](COC[C@H](O)CN2S(=O)(=O)c2cn(C)cn2)O1 returned Tgondii IFNg 39.
CCCc1cc(C(=O)N2CCCC3(CC2)CNC(=O)O3)ccn1 (stereo not given) was read as Tgondii IFNg -1.
`CC(=O)Nc1ccc(-c2cn(C(C)Cc3cnccn3)nn2)cc1` (stereo not given) gave Tgondii IFNg -29.
`CC[C@@H]1N(S(=O)(=O)c2cn(C)cn2)CCC[C@@]12CCC(=O)N2` gave Tgondii IFNg -1.
O=C(NCCCOc1ccccc1)c1c(O)cccc1O was read as Tgondii IFNg 12.
`CC1(C)NC(=O)N(CC(O)CN2C(=O)c3ccccc3C2=O)C1=O` (stereo not given) gave Tgondii IFNg 33.
Cc1cccc(CN2C(=O)CCC23CCN(C(=O)NC2CC2)CC3)c1 was read as Tgondii IFNg -3.
`Cc1ccc(CC(=O)N2CCn3cc(Cn4cncn4)nc3C2)cc1` gave Tgondii IFNg -74*.
`Cc1oc(-c2ccccc2)nc1Cn1nnc(C(=O)Nc2ccccc2)c1C` gave Tgondii IFNg -64.
CCN(C)C(=O)c1cnc(-c2noc3cc(N4CCCCC4)ccc23)s1 was read as Tgondii IFNg -44.
CC1CCN(S(=O)(=O)c2ccc3c(c2)CCC(=O)N3CC(=O)N(Cc2ccccc2)C(C)C)CC1 was read as Tgondii IFNg -81*.
CCc1cnc(C)nc1-c1cnc2ccccc2c1 was read as Tgondii IFNg 14.
For O=C(Cn1ncc2c(N3CCCCC3)ncnc21)N1CCN(c2ccccc2)CC1 the results were Tgondii IFNg 102.
For CCCCOc1ccc(C(=O)NCCc2csc(-c3ccc(F)cc3)n2)cc1 the results were Tgondii IFNg -62.
CC(C)(C)c1ccc(C(=O)/C=c2\[nH]c(=O)/c(=C\c3cccs3)s2)cc1 was read as Tgondii IFNg -102*.
N#CCCNC(=O)c1cc2c(c3ccccc3n2CC2CC2)n1-c1ncccn1 was read as Tgondii IFNg -46.
For Cc1oc(-c2ccc(C(=O)NCCC(C)C)cc2)nc1CN1CCN(c2ccccc2)CC1 the results were Tgondii IFNg -38.
For CN(CCCc1cnn(C)c1)c1nc(-c2cccnc2)nc2c1cnn2C the results were Tgondii IFNg -16.
`O=C(Cn1cc(C(=O)c2cccs2)c2ccccc21)NCc1ccccc1` gave Tgondii IFNg 13.
For CC(C)c1ccc(NC(=O)C2CC(=O)N(CCc3c[nH]c4ccc(F)cc34)C2)cc1 (stereo not given) the results were Tgondii IFNg -81*.
CC(C)c1ccc2c(c1)CC[C@H]1[C@](C)(CN)CCC[C@]21C was read as Tgondii IFNg -44.
`COc1ccccc1NC(=O)C(=O)NCCc1csc(-c2ccc(F)cc2)n1` gave Tgondii IFNg 11.
Screening COc1cccc2cc(C(=O)N3CCc4ccccc43)c(=O)oc12 returned Tgondii IFNg 14.
CCN1CCN(Cc2cc(C(=O)N(C)Cc3cccc(Cl)c3)no2)CC1 was read as Tgondii IFNg -8.
For Cc1nc(-c2ccc(Cl)cc2)sc1CCNC(=O)c1cccc(C(F)(F)F)c1 the results were Tgondii IFNg -41.
`CCCN(C)C[C@@H]1Oc2cc(/C=C/c3ccccc3)ccc2S(=O)(=O)N([C@H](C)CO)C[C@@H]1C` gave Tgondii IFNg 9.
`CN(Cc1nc2ccc(F)cc2[nH]1)C(=O)CCC1CCOC1=O` (stereo not given) gave Tgondii IFNg -48.
Screening CC(C)OC(=O)C1C2C=CC3(CN(CC4CCCO4)C(=O)C13)O2 (stereo not given) returned Tgondii IFNg 8.
Screening COc1ccc(S(=O)(=O)NCCc2sc(-c3cccc(C)c3)nc2C)cc1F returned Tgondii IFNg inactive.
